Bioassay records (PubChem BioAssay)
Sampled rows, rich in hits. Any-hit rate of the full collection: about 14%.
FBPA Giardia inh: Giardia lamblia aldolase inhibition; purified Giardia FBPA; hit rate 0.71% among 290,000; Potency, µM (top dose mostly 59.6 µM), inactives show top-dose activity, negative = inhibition, actives largely listed as inhibitors; AID 2451; A8B2U2; further: potency means the concentration at half of the fitted maximal effect; on the % scale 0 is the no-effect control and ±100 the full control effect; nearly all actives have a fitted effect of over 55% in size
Target sequence (A8B2U2 whole entry, looked up): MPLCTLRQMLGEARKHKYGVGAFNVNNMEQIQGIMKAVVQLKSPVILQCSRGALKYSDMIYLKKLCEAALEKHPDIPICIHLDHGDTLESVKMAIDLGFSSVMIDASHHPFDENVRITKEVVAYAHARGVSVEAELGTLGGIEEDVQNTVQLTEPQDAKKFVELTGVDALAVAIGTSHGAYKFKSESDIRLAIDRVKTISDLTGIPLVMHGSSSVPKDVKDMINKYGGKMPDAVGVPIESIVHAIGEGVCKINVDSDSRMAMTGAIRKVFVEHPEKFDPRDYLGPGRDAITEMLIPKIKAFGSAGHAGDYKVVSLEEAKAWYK
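40 nM FBPA preincubated 10 min at RT with compound (up to 57.5 uM final), then substrate plus GAPDH/TPI/NAD/arsenate coupling and diaphorase/resazurin added. Fluorescence read after 20 min at RT, 525/598 nm.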
NS1 function inh: influenza NS1 inhibition; Potency, µM (doses to about 46.1 µM), inactives show at the highest dose activity, positive = more growth; hit rate 0.4% among 270,000; AID 2326; calls by dose curve; further: potency means the concentration at half of the fitted maximal effect; actives are rising curves; nearly all actives have a fitted effect of over 50% in size
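OD600 was taken as the measure of yeast growth restored by compound in an NS1-expressing S. cerevisiae strain. Cells had been washed out of glucose medium and diluted 1:100 into galactose -URA medium, pH 6.0.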
LmPK inh: inhibitors of Leishmania mexicana pyruvate kinase. hit rate 0.37% among 290,000. purified LmPK, Kinase-Glo ATP luminescence, 1 h. Potency, µM (doses to about 57.5 µM), for the others: top-dose activity change, negative = inhibition, usual class: inhibitors. Q27686; further: potency means the concentration at half of the fitted maximal effect; on the % scale 0 is the no-effect control and ±100 the full control effect
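qHTS format; LmPK 0.1 nM; substrates PEP 0.5 mM and ADP 0.1 mM. One-hour room-temperature incubation, then coupled luciferase luminescence; 0.5 nM enzyme wells mark activation.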
CHX counter: affects cycloheximide protein synthesis inhibition readout, counter-screen; cell reporter, cycloheximide protein synthesis inhibition counterscreen; max response, %; hit rate 12% among 300,000; in the data active means max response mostly above about 13%, no sharp cut-off; inactive means mostly below about 14%; further: read at 38.3 µM for the half of the compounds with a filed dose; 0% is about no effect
Shiga toxin inh: inhibitors of Shiga toxin in Vero cells | Vero cells, Shiga toxin protein synthesis inhibition reporter | inhibition, % at 38.7 µM | hit rate 9.2% among 290,000; in the data active means inhibition mostly above about 28%, no sharp cut-off; inactive means mostly below about 43%; further: 0% is about no effect
* marks the source's active call; other numbers are inactive results; i = inactive; ? = inconclusive; . = no result given; + = active, no number; [ ] = dose if it differs, or a comment. Unless noted, the call rests on the fitted dose curve; in most records, active means well fitted curve in the direction sought with a large enough effect; inconclusive means small, poorly fitted or top-dose-only effect, or another doubt; inactive means no such curve, though single readings can be large; an effect the other way counts as inactive or inconclusive.

SMILES | FBPA Giardia inh | NS1 function inh | LmPK inh | CHX counter | Shiga toxin inh
CC1(C)CC(=O)C=C(Nc2ccc(Cl)cc2)C1 | -1.8% | -5.7% | -0.5% | -3.5 | -11.3
O=C1OC(N2C(=O)CC[C@H]2C(=O)Nc2ccc3c(c2)OCO3)c2ccccc21 (stereo partly specified) | -5.4% | -20.1% | -9.2% | -3.1 | 1.4
CS(=O)(=O)N(CCc1ccccc1)CC(=O)Nc1ccc2c(c1)OCO2 | -6.5% | -11.5% | 4.2% | 7.5 | -11.3
CCc1ccc(NC(=O)CSc2nnc(CNC(=O)c3ccc(OC)cc3)o2)cc1 | . | 14.1% | -9.6% | 16.4 | -1.4
COc1ccc(CCNC(=O)Cc2cc(OC)c(OC)cc2Br)cc1OC | -1.2% | . | 2.4% | 15.8* | 20.2
S=C(c1ccc(-c2ccc(Cl)cc2Cl)o1)N1CCCC1 | -15.4% | 2.7% | -27.0% | 17.7* | 22.5
COC(=O)N1CCC2(CCCN(C(=O)Nc3ccc(OC)cc3)C2)CC1 | -6.7% | . | . | . | .
O=C(/C=C\c1ccc(-c2ccccc2)o1)c1ccccc1 | -22.7% | -0.6% | -14.6% | 42.1* | 110.4*
Cc1nn(-c2ccccn2)c2c1-c1nc(N)ncc1CC2 | 15.8µM* | -2.7% | -0.1% | 36.3* | 49.3*
Cc1ccc(-c2nc(CN3CCCC(C(=O)N4CCOCC4)C3)c(C)o2)cc1 (stereo unspecified) | -1.2% | 2.8% | -2.2% | 1.4 | 35.4
Cn1nccc1C(=O)Oc1cccc(/C=N/NC(=O)c2ccccc2O)c1 | 5.2% | . | 3.2% | 18.1 | 32.6*
COP(=O)(OC)C(Nc1ccc(C)cc1)c1ccc([N+](=O)[O-])cc1 (stereo unspecified) | -0.5% | -1.0% | -3.3% | 44.0* | 24.6*
Oc1cccc2ccc(Nc3ccccn3)nc12 | 20.0% | -81.9% | 0.3% | 113.0* | +
CCOc1ccc(N(CC(=O)N/N=C/c2ccccn2)S(=O)(=O)c2ccc(Cl)cc2)cc1 | . | -3.9% | -1.6% | 2.1 | 1.6
CC(CC(=O)Nc1nc2ccccc2[nH]1)c1ccccc1 (stereo unspecified) | 7.6% | -4.3% | -7.7% | 45.6* | 84.4*
O=C(c1cnccn1)N1CCC2(CC1)CN(Cc1nccs1)C2 | 0.9% | . | . | . | .
COc1ccccc1C1OC2=C(Nc3ccc([N+](=O)[O-])cc3N2)C1=O (stereo unspecified) | -17.4% | -5.6% | -2.2% | -3.3 | -2.9
O=C(CNCCc1ccc(Cl)cc1)Nc1ccc(C(=O)N2CCCCC2)cc1 | ? | 4.1% | -2.9% | -3.6 | -12.7
CCc1ccccc1NC(=O)/C(C#N)=C/c1ccc(Sc2ccccc2)o1 | -4.7% | 3.4% | -5.2% | -1.1 | 8.8
Clc1ncccc1-c1nnn(-c2ccccc2)n1 | 4.4% | -7.1% | 15.8µM* | 50.0* | 56.3*
CCOc1ccccc1-n1nnnc1SCC(=O)NC(=O)Nc1ccc2c(c1)OCCO2 | -1.0% | -1.5% | 0.1% | 12.6* | 20.5
CS(=O)(=O)CCC(C(=O)Nc1ccc2c(c1)OCO2)N1Cc2ccccc2C1=O (stereo unspecified) | 5.3% | 1.4% | -3.9% | 20.1* | 23.1
CCOC(=O)C1(Cc2cccc(OC)c2)CCCN(C(=O)CNC(C)=O)C1 (stereo unspecified) | -3.2% | -7.1% | 2.5% | 38.5* | .
CCOC(=O)c1ccc(NC(=O)CSc2nc3ncccc3[nH]2)cc1 | -3.8% | 9.4% | 4.0% | 23.2* | 16.2*
Nc1cccc(/C=C/c2ccncc2)c1 | -0.6% | 2.1% | -14.9% | 19.6* | 58.7*
SMILES | FBPA Giardia inh | NS1 function inh | LmPK inh | CHX counter | Shiga toxin inh
O=C(CNC(=O)C12CC3CC(CC(C3)C1)C2)OCc1cc(=O)n2cc(Br)ccc2n1 | 4.7% | -2.2% | 0.4% | -2.4 | 2.9
CCc1ccc(NC(=S)N(CCN(C)C)C(C)c2ccncc2)cc1 (stereo unspecified) | 2.2% | . | -1.7% | -3.0 | -1.6
Oc1ccc(/C=N/N2CCCCC2)c(O)c1 | 16.1% | 1.2% | -0.3% | 48.5* | 106.5*
CC(=O)Nc1cccc(OCc2cnc(Cl)s2)c1 | -0.5% | -6.4% | -2.2% | 13.8 | 9.5
Cc1ccc2[nH]c(=O)c(CN(Cc3ccccc3)Cc3nnnn3C3CCCC3)cc2c1 | -6.5% | -41.1% | 0.8% | 40.1* | 91.5*
CCN(CC)c1ccc(Nc2nc(-c3cccnc3)cs2)cc1 | -4.3% | -1.9% | -1.7% | 36.4* | 117.8*
CCOC(=O)Cc1csc(N/N=C/c2ccc(Cl)cc2)n1 | -1.8% | 2.6% | 1.8% | 30.7* | 53.2*
Cc1ccc(SCCC(=O)Nc2ccccc2Br)cc1 | 10.8% | -5.6% | -0.5% | 15.9* | 55.8*
Cc1cc2nc(-c3ccc[nH]c3=O)n(Cc3ccc(F)cc3)c2cc1C | -3.9% | -0.5% | -1.2% | 11.6* | 22.8
COCCN1C(=O)N[C@@H](c2cccc(C(F)(F)F)c2)C(C(C)=O)=C1C | 4.9% | . | . | . | .
COc1ccc(/C=N/NC(=O)c2cccc(Br)c2)cc1COc1ccccn1 | 5.0% | -4.4% | 0.3% | 14.1* | 10.5
COc1ccc(C(=O)NNC(=O)OC(C)(C)C)cc1 | 4.5% | 9.3% | 3.1% | 1.4 | -8.3
COc1ccc(O[C@H]2C=C[C@@H](c3ccccc3)O[C@H]2COC(=O)N2CCCCC2)cc1 | -1.1%[12.9 µM] | . | . | . | .
CCS(=O)(=O)N1CCC(NC(=O)C(Cc2cc(OC)ccc2OC)NC(C)=O)CC1 (stereo unspecified) | -2.3% | 15.2% | -3.2% | -1.8 | -3.2
O=C(Cc1ccc(Br)cc1)N1CCCC1 | -5.2% | -7.2% | -2.3% | 6.0 | 15.9
CC(C)(C)c1ccc(OCc2cnc(Cl)s2)cc1 | -3.8% | 0.2% | 7.0% | 34.6* | 75.1*
CCCCCn1c(SCCc2ccccc2)nc2c1c(=O)[nH]c(=O)n2C | 9.1% | -3.4% | 0.4% | -1.5 | 25.3
OCc1cn(-c2ccccc2)nc1-c1ccc(Br)cc1 | -1.5% | -30.4% | -5.0% | 31.9* | 33.3*
O=C(/C=C/c1ccco1)Nc1ccc2nc3n(c(=O)c2c1)CCCC3 | 1.6% | . | 15.3% | 51.6* | 65.8*
CC(=Nc1ccccc1)C1=C(O)CC(C)(C)CC1=O | -1.6% | . | -5.9% | 21.6* | 44.7
COc1ccc(NC2=CC(c3ccc(OC)cc3)N(c3ccc(OC)cc3)C2=O)cc1 (stereo unspecified) | -14.7% | 12.6% | 0.2% | 2.4 | 22.0
CCOc1cc(C(=O)N/N=C/C(Br)=C/c2ccccc2)cc(OCC)c1OCC | -5.5% | 6.4% | 1.4% | 1.7 | -15.7
Cc1c(C(=O)NC(C)c2ccncc2)oc2ccccc12 (stereo unspecified) | 6.0% | -0.6% | 4.5% | 1.7 | -1.4
O=C(N=C1SC2CS(=O)(=O)CC2N1c1ccc(F)cc1)C1CC1 (stereo unspecified) | 6.7% | 16.9% | -4.0% | -6.6 | -4.4
Cc1cccc(C(=O)O/N=C2\CCSc3ccc(C)cc32)c1 | 2.4% | -6.0% | -5.0% | -2.6 | -7.3
Cc1ccc(CNC(=O)c2ccc(N(C)C)cc2)cc1 | 0.8% | . | -0.7% | 22.7* | 60.5*
CC(=O)c1c(C)[nH]c(C(=O)NCc2ccc(F)cc2)c1C | 3.3% | . | 0.8% | 3.1 | 34.3
C(=N\Nc1nc(-c2ccccn2)nc2ccccc12)/c1ccccc1 | 8.7% | 2.9% | 5.4% | 7.0 | 6.9
O=C(/C=C/c1ccccc1)/C=C/c1ccccc1 | -6.0% | -36.6% | -21.8% | 49.5* | 134.4*
